MK inhibit = inhibitors of Streptococcus pneumoniae mevalonate kinase. AID 555. purified MK, PK/LDH-coupled NADH absorbance 340 nm. 65,000 tested, 0.48% active. inhibition, % at 10 µM;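 active = ranked among the strongest by inhibition in the single 10 µM screen, a fixed top-ranked set picked for dose follow-up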
NADH enzymes = inhibitors of enzymes used to reach an NAD/NADH endpoint; AID 774; coupled PK/LDH NADH assays, four targets; IC50, µM (titrated, usually from 10 µM), without a hit: at the top dose inhibition; 65,000 tested, 0.02% active;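 active = single-dose screening hits from any of four coupled enzyme assays that gave an IC50 when retested across doses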;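 also: the DPM-DC format reads NADH fluorescence rather than 340 nm absorbance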
PMK inhibit = blocks S. pneumoniae phosphomevalonate kinase. inhibition, % at 10 µM. 65,000 tested, 0.49% active. purified PMK, PK/LDH-coupled NADH absorbance 340 nm;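 active = top-ranked compounds by inhibition in the single 10 µM screen, taking a fixed number of the strongest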;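 also: 0% = full reaction with DMSO carrier and 100% = background rate without enzyme reaction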
Fluor 339 460 = intrinsic fluorescence of library compounds, ex339/em460 – biochemical, MLSMR library, data from DPM-DC assay, artefact control, profiling panel; fluorescence fold increase at 10 µM; compound autofluorescence, ex339/em460 nm, NADH buffer; stronger effect = higher value; 1 = no-compound wells, NADH background; AID 709; 65,000 tested, 5.5% active;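 active = at 10 µM, mean starting fluorescence two-fold or more over control wells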;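 also: signal is the first read of a kinetic run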
DPM-DC inhibit = S. pneumoniae DPM-DC inhibition | purified DPM-DC, PK/LDH coupled NADH fluorescence | calls only at 10 µM | 65,000 tested, 0.49% active | AID 556;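 active = the 320 compounds with the highest percent inhibition in the single-dose primary screen, excluding strongly autofluorescent ones, cut at about 32% in these data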;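 also: kinetic rate of NADH fluorescence loss reporting ADP formed by the decarboxylase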
Abs 340nm = absorbance at 340 nm | compound absorbance at 340 nm, fold over control | fold change at 10 µM | 65,000 tested, under 10 active | AID 708;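 active = at 10 µM dose, initial 340 nm absorbance at least 2 fold that of control wells; inactive = change under 2 fold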;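 also: initial absorbance extrapolated from kinetic A340 decline of NADH oxidation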
* = called active by the depositor; i = inactive; . = no result given; + = active, no number. The list is not random: actives were taken first. Their share in the collection is about 6.3%.

SMILES	MK inhibit	NADH enzymes	PMK inhibit	Fluor 339 460	DPM-DC inhibit	Abs 340nm
O=c1cc(C(F)(F)F)c2sc(N3CCCCC3)nc2[nH]1	0	9%	17	2.1*	.	1.1
CCOc1ccc2oc(-c3ccccc3)c(C(=O)N3CCN(C)CC3)c2c1	0	0%	0	2.2*	.	1.1
CC(NC(=O)OCc1ccccc1)C(=O)NCC1CCCO1 (configuration not stated)	12	9%	6	1.1	i	0.99
O=C(O)CCCC(=O)Nc1ccc(Br)cc1C(=O)O	1	1%	5	1.1	i	1
CSCC[C@H](NC(=O)NCc1ccc(F)cc1)C(=O)O	0	3%	9	1.2	i	1.1
O=C(c1coc(=O)c(Br)c1)N1CCOCC1	0	6%	3	1.9	i	1.1
COc1ccc(C)cc1NC(=O)c1cnc2scc(C)n2c1=O	0	5%	9	2.1*	.	1.1
C=C(C)COc1ccc2c3c(c(=O)oc2c1OCC(=C)C)CCC3	3	1%	0	2.1*	i	1.1
CCOC(=O)c1cnn2c(N)c(C#N)nnc12	2	1%	1	1.1	i	1
Cc1ccc(S(=O)(=O)Cc2cn3cccnc3n2)cc1	1	5%	8	3.7*	.	1.1
COc1ccc(-c2cc(C(=O)Nc3cc(C)n(Cc4ccc(Cl)cc4)n3)no2)cc1OC	0	11%	16	2.2*	i	1.1
Cc1oc2cc3c(C(=O)N4CCN(C)CC4)c(C)oc3cc2c1C(=O)N1CCN(C)CC1	9	12%	22	1	i	1
COc1ccc(CCNc2oc(-c3ccc(C)cc3)nc2C#N)cc1OC	2	8%	13	2.1*	.	1.1
CCC(C)(C)NC(=O)CN(C(=O)CNS(=O)(=O)c1ccc(C)cc1)c1ccc2c(c1)OCCO2	4	8%	20	1	i	0.99
CCOC(=O)COc1ccc2nsnc2c1Cl	6	16%	9	2.9*	+	1
CCOc1ccccc1C1C(C(N)=O)=C(C)Nc2nc(CCCO)nn21 (configuration not stated)	6	3%	4	1.1	i	1
CC1Cc2ccccc2N1C(=O)CN1C(=O)CN(C)C(=O)c2ccccc21 (configuration not stated)	4	1%	0	1.1	i	1
COC(=O)Cc1c(C)c2cc(Cl)c(OC(=O)c3ccco3)cc2oc1=O	12	7%	2	2.1*	.	1.1
Cc1ccc(-n2c(SCC(=O)NCc3ccco3)nnc2-c2cccnc2)c(C)c1	5	17%	11	1.3	+	1
CCOC(=O)c1[nH]c2cc3c(cc2c1NC(=O)CN1CCCCC1C)OCO3 (configuration not stated)	6	6%	6	2.3*	.	1.1
CC(=O)Nc1cc(NC(C)=O)cc(C(=O)OCC(=O)N2CC(C)OC(C)C2)c1 (configuration not stated)	1	2%	13	1	i	0.98
COCCCn1c2nc3ccccc3nc2c2c(=O)n(-c3ccccc3OC)c(C)nc21	8	11%	6	1.9	i	1
CCCc1nc2oc3c(NCc4ccccn4)ncnc3c2c2c1COC(C)(C)C2	4	9%	5	2.7*	i	1
CCN1CCCC1CNc1ncnc2c1[nH]c1ccc(Cl)cc12 (configuration not stated)	10	10%	12	1.8	i	1.1
COc1ccc(-n2nc(C(=O)N3CCC(C#N)CC3)c3c4ccccc4n(C)c3c2=O)cc1	3	7%	4	0.94	i	1.1
SMILES	MK inhibit	NADH enzymes	PMK inhibit	Fluor 339 460	DPM-DC inhibit	Abs 340nm
CC(=O)c1cccc(S(=O)(=O)N2CCN(c3nc4cc(C)cc(C)c4cc3C#N)CC2)c1	1	0%	0	2.2*	i	1.1
Nc1nnc(SCC(=O)NCc2ccc3c(c2)OCO3)s1	7	5%	7	1.1	i	1
COc1ccc(CCNc2oc(Cc3ccccc3)nc2C#N)cc1OC	9	7%	11	1.1	i	1
O=C(CSc1ccc2nnc(-c3ccccn3)n2n1)NCc1ccco1	3	1%	1	1.2	i	1
COc1cccc(OC)c1OCC(C)CNCC1CCCO1 (configuration not stated)	52*	17%	0	1.1	i	1
O=c1c2ccccc2c(C=NCCO)c(O)n1-c1ccccc1	0	0%	0	1.2	i	1.1
O=C(Nc1nc2n(n1)C(c1ccccc1)C=C(c1ccccc1)N2)c1ccco1 (configuration not stated)	12	15%	19	2.6*	i	1.1
COc1ccc2c(C)c(Cl)c(=O)oc2c1	6	4%	1	2.2*	.	1.1
N#Cc1nc(-c2ccc(OCc3ccccc3)cc2)oc1N1CCC(C(N)=O)CC1	7	9%	11	4*	.	1.1
O=C(CSc1c2c(nc3ccc(Cl)cc13)CCCC2)N1CCN(C(=O)c2ccco2)CC1	1	4%	12	1.1	i	0.99
CCOC(=O)C1CCN(Cc2cn[nH]c2-c2ccc(C)cc2)CC1	3	4%	8	1.1	i	1
CCc1c(C)c2ccc(O)c(CN(C)C)c2oc1=O	12	6%	0	2.3*	.	1.2
O=c1oc2ccc3ccccc3c2cc1-c1nnc(-c2ccccc2)o1	19	12%	5	4.3*	.	1.1
COC(=O)c1c(-c2ccc(F)cc2)csc1NC(=O)c1ccco1	3	2%	0	2*	i	1.1
CCOC(=O)c1cc(-c2ccc(F)cc2)n(CC(=O)Nc2nccs2)c1C	3	4%	8	1.1	i	1
COC(=O)c1ccccc1NS(=O)(=O)c1ccc2c3c(cccc13)C(=O)N2	6	16%	15	2.8*	i	1
CCCCCCOC(=O)C(C#N)c1nc2ccccc2nc1N1CCCCC1 (configuration not stated)	3	4%	13	1.1	i	1
O=C(NCC1CCCO1)c1ccccn1 (configuration not stated)	6	6%	12	1.2	i	1
CCCn1c(-c2cccs2)nc2ccccc21	10	5%	0	3.7*	.	1
COc1ccccc1-c1nc(C#N)c(N2CCc3ccccc3C2)o1	7	6%	4	3.9*	.	1.1

Compound activity deposited in PubChem by SRMLSC.
